In the library only some 12% were active in any assay of this set; here they are far more common.
G9a inh – blocks human histone lysine methyltransferase G9a. G9a H3K9 monomethylation, AlphaScreen, 2 h. hit rate 8.8% among 350,000. Potency, µM (series often up to 102 µM), for the others: at the highest dose activity, negative = inhibition, actives largely listed as inhibitors. AID 504332; further: on the % scale 0 is the no-effect control and ±100 the full control effect; nearly all actives have a fitted effect of over 75% in size
Target sequence (Q96KQ7 913-1193 limits assumed): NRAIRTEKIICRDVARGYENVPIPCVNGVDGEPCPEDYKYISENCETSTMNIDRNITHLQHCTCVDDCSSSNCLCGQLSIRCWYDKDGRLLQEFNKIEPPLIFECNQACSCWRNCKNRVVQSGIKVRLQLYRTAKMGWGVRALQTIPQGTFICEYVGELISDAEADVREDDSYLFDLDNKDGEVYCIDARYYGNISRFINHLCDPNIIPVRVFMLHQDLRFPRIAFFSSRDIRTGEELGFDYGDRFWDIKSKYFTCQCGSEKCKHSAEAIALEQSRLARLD
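Chemiluminescent proximity detection of H3K9 monomethylation, read after 10 min bead incubation in the dark. Reaction: 20 nM G9a, 500 nM biotin-H3K9 peptide, 20 uM SAM cofactor, 2 h, room temperature, following 15 min enzyme-compound preincubation.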
Sfp inh – blocks B. subtilis Sfp PPTase activity | Q9F4F7 | Biochemical Sfp PPTase activity, qHTS | Potency, µM, inactives show largest response in the series, negative = inhibition, hits mostly inhibitors | hit rate 3.5% among 310,000;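 further: the enzyme is Sfp with the accession as filed and its product quenches rhodamine fluorescence; 0% = enzyme reaction without inhibitor and -100% = no enzyme wells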
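Buffer: 50 mM Hepes-Na pH 7.6, 10 mM MgCl2, 0.01% Nonidet P-40, 0.01% BSA. Enzyme 15 nM, pre-exposed to compound 15 min; substrates then added and fluorescence change tracked over 30 min.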
HP1b binding inh – HP1-beta chromodomain-methylated histone interaction inhibition; AID 540317; AlphaScreen HP1-beta / biotin-H3K9me3 peptide binding; Potency, µM (series often up to 114 µM), without a hit: at the highest dose activity change, negative = inhibition, usual class: inhibitors; P83916; hit rate 0.56% among 390,000; further: nearly all actives have a fitted effect of over 70% in size
Target sequence (P83916 whole entry, looked up): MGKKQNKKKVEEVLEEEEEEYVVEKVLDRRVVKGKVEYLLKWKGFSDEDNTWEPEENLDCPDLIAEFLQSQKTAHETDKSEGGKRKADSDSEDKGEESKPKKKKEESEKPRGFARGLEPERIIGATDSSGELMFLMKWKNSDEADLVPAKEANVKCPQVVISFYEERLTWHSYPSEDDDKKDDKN
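AlphaScreen: HP1-beta (50 nM) preformed 30 min with biotin-H3(1-18)K9me3 peptide (50 nM) in PBS pH 7.4, 0.01% Tween-20. Compound added for 30 min at RT, then streptavidin donor/nickel chelate acceptor beads (10 ug/mL) for 30 min.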
JMJD2A Tudor inh – blocks the human JMJD2A Tudor domain; hit rate 4.4% among 390,000; AlphaScreen JMJD2A-Tudor / H3K4me3 peptide binding; AID 504339; Potency, µM (titrated, usually from 114 µM), without a hit: at the top dose activity change, negative = inhibition, actives largely listed as inhibitors; further: on the % scale 0 is the no-effect control and ±100 the full control effect; nearly all actives have a fitted effect of over 50% in size
BAZ2B inh – blocks human BAZ2B; Potency, µM (titrated, usually from 114 µM), for inactives: top-dose activity change, negative = inhibition, usual class: inhibitors; Q9UIF8; AID 504333; AlphaScreen BAZ2B-H3K14Ac peptide displacement; hit rate 4.4% among 360,000; further: on the % scale 0 is the no-effect control and ±100 the full control effect; nearly all actives have a fitted effect of over 60% in size
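AlphaScreen luminescence quantifies BAZ2B engagement of H3K14Ac peptide; the protein and biotinylated peptide are both at 50 nM final, buffer PBS pH 7.4 with 0.01% Tween-20, all steps at room temperature.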
Active calls of the source: *; ? = inconclusive; · = no result given; [ ] = another dose, or the depositor's remark. The call rests on the fitted dose curve; in most records, active means well fitted curve in the direction sought with a large enough effect; inconclusive means small, poorly fitted or top-dose-only effect, or another doubt; inactive means no such curve, though single readings can be large; an effect the other way counts as inactive or inconclusive. Potency means the concentration at half of the fitted maximal effect.

SMILES	G9a inh	Sfp inh	HP1b binding inh	JMJD2A Tudor inh	BAZ2B inh
O=C(COC(=O)COc1ccccc1)Nc1cccc([N+](=O)[O-])c1	-49%	14%	-3%	-20%	-23%
Cc1cc(OC(=O)c2ccc(S(=O)(=O)N3CCOCC3)cc2)c([N+](=O)[O-])c(=O)[nH]1	56µM*	17%	36%	-16%	?
CCc1ccc(-n2c(N3CCN(c4ccc(F)cc4)CC3)nc3ccccc3c2=O)cc1	?	·	-2%	-29%	·
COc1cc2c(c(OC)c1CC=C(C)C)C[C@H](c1ccc(O)cc1O)CO2	·	·	-31%	56µM*	·
Cn1c(=O)c2c(SCC(=O)NCC3CCCO3)nc(-c3cccs3)nc2n(C)c1=O (stereo unspecified)	50µM*	9%	·	·	-1%
CCn1c(C(=O)N2CCc3ccccc3C2)cc2oc3ccccc3c21	?	?	-23%	?	50µM*
CC1=C(C#N)C(=O)OC(C)(C)C1	13µM*	-4%	38%	5%	9%
O=C(NC12CC3CC(CC(C3)C1)C2)c1cnccn1	29%[59 µM]	-7%	42%	-35%	4%
COc1ccccc1-c1nnc(SC/C(O)=C(\C#N)c2nc3ccccc3[nH]2)n1C1CCCCC1	32µM*	-28%	?	89µM*	-8%
Cc1ccc(S(=O)(=O)Nc2nc3n(n2)C(c2ccc(Cl)cc2)C=C(c2ccccc2)N3)cc1 (stereo unspecified)	-36%[59 µM]	·	38%	-5%	-30%
Cc1c(C)c(C)c(S(=O)(=O)Nc2ccc3[nH]c(=O)[nH]c3c2)c(C)c1C	?	8%	27%	-21%	6%
Cc1ccc(NC(=O)CN2C(=O)COc3ccc(S(=O)(=O)Nc4ccccc4)cc32)c(C)c1	-17%[59 µM]	·	33%	-11%	-12%
CCOC(=O)c1cc(S(=O)(=O)N2CCN(c3cccc(OC)c3)CC2)[nH]n1	?	·	9%[57 µM]	-31%	?
O=C1C(=O)N(CCN2CCOCC2)C(c2cccnc2)/C1=C(/O)c1ccc(Cl)cc1 (stereo unspecified)	50µM*	12%	35%	-14%	-20%
Cc1ccc(S(=O)(=O)NCC(c2ccc(N(C)C)cc2)N2CCc3ccccc32)cc1C (stereo unspecified)	5.6µM*	·	-24%	7.1µM*	6.3µM*
c1ccc(COc2ccc(OCCCN3CCCC3)cc2)cc1	6.3µM*	-14%	-9%	20µM*	50µM*
CCN(CC)CCNC(=O)c1ccc2c(=O)n3nc(Nc4cccc(Cl)c4C)sc3nc2c1	?	·	2%	?	?
CCc1oc2ccccc2c1C(=O)CCN1CCCCC1	1.4µM*	?	39%	-22%	8%
O=C(Nc1cc(S(=O)(=O)Nc2ccc(Cl)cc2)ccc1N1CCCCC1)c1ccc(F)cc1	10µM*	14µM*	?	?	0%
COc1ccc(N2CC(C(=O)N3CCC(c4nc5ccccc5[nH]4)CC3)CC2=O)cc1 (stereo unspecified)	-18%	·	22%	-2%	1%
S=C1SCN(Cc2ccccn2)CN1Cc1ccco1	2.2µM*	10µM*	-31%	6.3µM*	18µM*
COC(=O)CSc1nnc(-c2ccco2)n1Cc1ccco1	?	22µM*	30%	-5%	·
CCOc1ccccc1NC(=O)N1CCC(c2nc3ccccc3[nH]2)CC1	-44%[12.7 µM]	11%	14%	-14%	-7%
CCCC(C)C(=O)Nc1ccc(S(=O)(=O)Nc2nccs2)cc1 (stereo unspecified)	·	-22%	40%	-14%	50µM*
Brc1ccccc1C1=Nn2c(nnc2-c2ccccc2)SC1	32µM*	79µM*	-26%	-24%	-5%
SMILES	G9a inh	Sfp inh	HP1b binding inh	JMJD2A Tudor inh	BAZ2B inh
CCOc1ccc(CN(CC)C(=O)Cc2c[nH]c3ccccc23)cc1OC	3%	16%	0%	-18%	-22%
COc1ccc(N2CCN(C(=O)c3ccc4c(c3)NC(=O)C(CSCc3ccc(C)cc3)N4)CC2)cc1 (stereo unspecified)	7.9µM*	40µM*	·	·	?
CCOC(=O)c1[nH]c(C)c(CCC(=O)NCc2ccc(OCC)cc2)c1C	-16%[59 µM]	·	20%[57 µM]	-28%	-15%
CC(=O)Nc1sc2c(c1C(c1ccc(Cl)cc1)N1CCOCC1)CCCC2 (stereo unspecified)	45µM*	-9%	?	?	?
O=C(NC1CCSc2ccccc21)c1cc([N+](=O)[O-])ccc1N1CCOCC1 (stereo unspecified)	56µM*	·	-12%	-21%	-29%
NC(=O)c1ccccc1NC(=O)c1ccc2ccccc2c1	-10%	17%	21%	-4%	3%
